# High-throughput results as filed in PubChem.
# Compounds with a hit are over-represented: about 2.6% of the library has one in this group of screens.
# LGR2 antag – inhibitors of bursicon-induced Drosophila LGR2 receptor cAMP signaling | inhibition, % at 9.99 µM | HEK293 LGR2, CRE-luciferase, bursicon-stimulated, 4 h | AID 720647 | hit rate 0.35% among 380,000;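 active = drop in luminescence signal, shown as inhibition above about 50% in the replicate tests, limit read from the data, passing the limit was not always enough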;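 note: agonist challenge used bursicon conditioned medium at about half maximal strength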
# EWS-Fli inh – blocks EWS/Fli oncoprotein-driven transcription; A673 NR0B1-luciferase reporter, viability-normalised; AID 651661; inhibition, % at 12.6 µM; hit rate 0.67% among 350,000;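 active = mean inhibition of at least 50% after viability correction, with every replicate also passing that limit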;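 note: firefly luciferase signal divided by Alamar Blue viability fluorescence both relative to DMSO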
# CF NFkB block – blocks PAF-induced NF-kB reporter in cystic fibrosis cells; KKLEB NF-kB-GFP reporter, GFP fluorescence overnight; inhibition, % at 5 µM; hit rate 0.86% among 360,000; AID 588850;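 active = at least 50% inhibition at 5 µM, scaled per plate between neutral and stimulator controls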;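 note: PAF is a Pseudomonas aeruginosa culture filtrate used as stimulus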
# TROY NFkB inh – TROY signaling inhibition. Q293 LMP1-TROYcd NF-kB luciferase reporter, 4 h. inhibition, % at 10 µM. hit rate 0.98% among 360,000. AID 1347056;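 active = compounds whose plate-normalised and pattern-corrected inhibition of the luciferase reporter signal at the single screening dose is 50% or more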
# KKLEB tox – CF airway cell cytotoxicity counter-screen. KKLEB CF airway cells viability, ATPlite luminescence, overnight; active compounds read low; cells stimulated with P. aeruginosa culture filtrate. activity change (cytotoxicity), % at 5 µM. hit rate 0.36% among 360,000;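 active = corrected activity change at or below -50% at 5 µM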
# TWEAK Fn14 block – inhibitors of TWEAK-Fn14 interaction signaling; inhibition, % at 10 µM; TWEAK-stimulated Fn14 reporter cells, luciferase luminescence, 8 h; AID 1159606; hit rate 2% among 360,000; in the data active = inhibition above about 50%
# CF NFkB inh conf – confirmation of cystic fibrosis induced NF-kB inhibitors | inhibition, % at 5 µM | hit rate 64% among 1,300 | shares compounds with CF NFkB block | AID 602472 | KKLEB CF airway cells, PAF-induced NF-kB-GFP fluorescence, overnight; in the data active = inhibition above about 40%;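 note: stimulus PAF is a Pseudomonas aeruginosa filtrate and not platelet activating factor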
# A number is an active result; i = inactive; ? = inconclusive; nt = no result given.
SMILES,LGR2 antag,EWS-Fli inh,CF NFkB block,TROY NFkB inh,KKLEB tox,TWEAK Fn14 block,CF NFkB inh conf
CC(C)[C@H]1COCn2nncc2CC[C@H](C)C(=O)N1,i,i,nt,nt,nt,nt,nt
C/C=C/c1ccc([C@H]2[C@@H](CO)N(C(=O)c3cnccn3)C23CN(C(C)=O)C3)cc1,i,i,nt,nt,nt,nt,nt
COc1ccc(Br)cc1[C@H]1[C@H]2C=CC[C@@H](C)[C@@H]2C(=O)N1Cc1ccccc1,i,i,i,i,i,i,nt
COc1ccc(S(=O)(=O)Nc2ccc3c(c2)C(=O)N([C@H](C)CO)C[C@@H](C)[C@H](CN(C)S(=O)(=O)c2ccccc2)OCCCC[C@H](C)O3)cc1,i,i,nt,nt,nt,nt,nt
C=CCNc1ncnc2c1ncn2C1OC(CO)C(O)C1O (stereo unspecified),nt,nt,i,i,i,i,nt
CC1(C)CC(=O)C=C(NC2=CC3OC(c4ccccc4)OCC3OC2=O)C1 (stereo unspecified),86.0,i,72.4,i,i,76.2,52.4
Cc1ccc(-n2nnnc2Sc2ccc(S(=O)(=O)NCCN(C)C)cc2[N+](=O)[O-])cc1,nt,?,91,i,i,97,51
O=C(NNc1ccccc1Br)C(O)(c1cccc(C(F)(F)F)c1)c1cccc(C(F)(F)F)c1,i,nt,56.9,57.4,i,72.7,83.1
CCOCC(=O)NC1CCc2cc(OC)c(OC)c(OC)c2-c2ccc(SC)c(=O)cc21 (stereo unspecified),i,?,i,i,i,i,nt
CCOC(=O)C1=C(COC(=O)COc2ccc(C(C)=O)cc2)NC(=O)NC1C (stereo unspecified),i,i,i,i,i,i,nt
CC(C)C(=O)N1CCN(c2ccc(NC(=S)NC(=O)c3cc4ccccc4o3)cc2)CC1,i,nt,i,i,i,i,nt
C=C(C)[C@@H]1CCC2(C(=O)O)CC[C@]3(C)[C@H](CC[C@@H]4[C@@]5(C)CCC(=O)C(C)(C)[C@@H]5CC[C@]43C)[C@@H]12 (stereo partly specified),nt,i,63,i,i,51,64
C[C@@H]1CCCCO[C@@H](CN(C)CC2CCCCC2)[C@@H](C)CN([C@H](C)CO)C(=O)c2cc(NS(=O)(=O)c3ccccc3)ccc2O1,i,i,nt,nt,nt,nt,nt
C[C@@H]1CN([C@@H](C)CO)C(=O)c2cc(N(C)C)ccc2O[C@@H](C)CCCCO[C@H]1CN(C)S(=O)(=O)c1cccs1,i,i,nt,nt,nt,nt,nt
O=C1N(c2ccccc2C(F)(F)F)O[C@]1(c1ccccc1)C1CCCCC1,i,i,54.0,i,i,i,64.1
COc1ccc(CN2C[C@H]3CCCN3c3cc(Br)ccc3S2(=O)=O)cc1,nt,nt,52.8,i,i,i,56.2
COc1cc(CN(C)c2ccc(S(=O)(=O)N3CCCC3)cn2)ccc1OC(F)F,i,i,54,i,i,i,55
COCC(=O)Nc1ccc2c(c1)C(=O)N(C)[C@H]1CC[C@H](CC(=O)Nc3cccc(C)c3)O[C@@H]1CO2,nt,i,nt,nt,nt,nt,nt
C[C@H]1CN([C@@H](C)CO)C(=O)c2cccc(NS(C)(=O)=O)c2O[C@H]1CN(C)Cc1ccc(C(=O)O)cc1,i,i,nt,nt,nt,nt,nt
C/C(=N/NC(=O)c1cccs1)c1ccc(NC(=O)COc2ccc(Cl)cc2)cc1,nt,nt,59.0,i,i,i,77.8
N#C/C(=C\c1ccccc1[N+](=O)[O-])c1nc(C2CC2)cs1,i,nt,i,i,i,i,nt
C[C@@H]1CN([C@@H](C)CO)S(=O)(=O)c2ccc(C#Cc3ccccn3)cc2O[C@@H]1CN(C)CC1CC1,i,i,nt,nt,nt,nt,nt
C[C@@H]1[C@@H](Sc2ccccc2)CC(=O)O[C@@H]1c1ccc(-c2ccccc2)cc1,i,i,62.4,i,i,i,i
N#C/C(=C\Nc1ccccc1SC(F)(F)F)c1nc(-c2ccc(F)cc2)cs1,i,i,i,i,i,i,nt
Cc1cccc(/C=C2/Sc3ccc(C(=O)NCCN4CCCC4)cc3NC2=O)c1,i,nt,i,i,i,i,nt
SMILES,LGR2 antag,EWS-Fli inh,CF NFkB block,TROY NFkB inh,KKLEB tox,TWEAK Fn14 block,CF NFkB inh conf
COc1cccc(C(=O)Nc2ccc3c(c2)C(=O)N(C)C[C@H](OC)[C@H](C)CN(C(C)=O)[C@H](C)CO3)c1,i,i,nt,nt,nt,nt,nt
COc1ccccc1NS(=O)(=O)c1ccc(-c2cnc(C3CC3)o2)cc1,i,nt,54,i,i,i,71
c1ccc(Nc2nc3ccccc3n3cnnc23)cc1,i,i,i,i,i,i,nt
C[C@H](CO)N1C[C@H](C)[C@H](CN(C)C(=O)Nc2ccccc2)Oc2ccc(NC(=O)Nc3ccc(F)cc3)cc2C1=O,i,i,nt,nt,nt,nt,nt
Fc1ccccc1-c1csc(=Nc2cccnc2)n1CCCn1ccnc1,nt,i,65.9,i,i,54.5,70.8
CC(C)CCNC(=O)c1cc(-c2ccncc2)nc2ccc(S(=O)(=O)N3CCOCC3)cc12,i,nt,i,i,i,i,nt
Cc1cccc(NC(=O)c2ccc([N+](=O)[O-])o2)n1,nt,nt,61.2,i,i,i,i
O=S(=O)(N[C@@H]1CC[C@H](CCn2cc(-c3ccccn3)nn2)O[C@H]1CO)c1cccc(Cl)c1,i,i,nt,nt,nt,nt,nt
CC[C@@]1(c2cccc(C)c2)C(=O)N(C(=O)OC)N1C(=O)OC,i,i,54,i,i,i,i
CCCCCCCCCCCCCCCC(O)C(N)CO (stereo unspecified),nt,i,61.0,i,i,i,i
Cc1nnc(SCC(=O)N2CCC(c3noc4ccc(F)cc34)CC2)s1,i,i,63.6,i,i,68.1,90.4
COC(=O)C1=C(C)NC(C)=C(C(=O)OCC(C)C)C1c1ccccc1[N+](=O)[O-] (stereo unspecified),i,i,83.2,i,i,i,58.1
Cc1ccc(/C=N/NC(=O)c2ccc(-n3cnnn3)cc2)cc1,i,i,i,i,i,i,nt
CCOC(=O)Oc1c(OC)cc(C(=O)O[C@@H]2C[C@@H]3CN4CCc5c([nH]c6cc(OC)ccc56)[C@H]4C[C@@H]3[C@H](C(=O)OC)[C@H]2OC)cc1OC,i,i,77.4,i,i,i,87.1
O=C(NCC[C@H]1CC[C@H](NC(=O)C2CCCC2)[C@@H](CO)O1)c1cnccn1,i,i,nt,nt,nt,nt,nt
C/C=C/c1ccc([C@@H]2[C@@H](CNC(=O)c3ccncc3)N(C(=O)CC)[C@H]2CO)cc1,i,i,nt,nt,nt,nt,nt
Cc1nn(-c2nccs2)c2c1C(=O)CC(C)(C)C2Br (stereo unspecified),i,i,50.7,i,i,i,61.4
c1ccc2c(c1)CCN(c1ncnc3nc[nH]c13)C2,i,i,i,i,i,i,nt
COc1ccc(C)cc1S(=O)(=O)N1CCCC(C(=O)NCc2ccccn2)C1 (stereo unspecified),i,nt,i,i,i,i,nt
Cc1ccccc1NC(=O)c1ccc([N+](=O)[O-])o1,i,i,i,i,i,i,nt
CCC(=O)N1CCN(c2ccc(NC(=O)c3ccco3)cc2Cl)CC1,i,nt,i,i,i,i,nt
